Our source for the outcome and AC50 values is PubChem BioAssay (EPA / NIEHS).

The structures appear in SMILES notation. Calls of active or inactive are those of the source. The calls were made as follows: active = hit-call score of the fitted dose curve at least 0.9, where 1 is the maximum; inactive = score below 0.9.

Common to all, as to details: mRNA level, 48 h; actives raise or lower the signal
Read-out in experiment [1]: Early growth response protein 1 (EGR1) transcription factor, EGR1 (gene 1958)
Put plainly: LTEA_HepaRG_EGR1: Life Technologies and Expression Analysis (LTEA) Assay for Early growth response protein 1 (EGR1) transcription factor using HepaRG (AID 2283490). The procedure, abridged: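 Differentiated HepaRG cells in serum-free induction medium exposed 48 hours, duplicate, to 8 half-log concentrations up to 100 uM in 0.5% DMSO. EGR1 mRNA measured by TaqMan qRT-PCR, normalized to ACTB, GAPDH, POLR2A; bidirectional fit versus DMSO.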

Read-out in experiment [2]: Ezrin (EZR), EZR (gene 7430)
Put plainly: LTEA_HepaRG_EZR: Life Technologies and Expression Analysis (LTEA) Assay for Ezrin (EZR) using HepaRG (AID 2283491). The procedure, abridged: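 Differentiated human HepaRG cells, 48 h after plating, were exposed in serum-free induction medium for 48 hours to eight half-log concentrations up to 100 uM in 0.5% DMSO. EZR mRNA was measured by TaqMan qRT-PCR, normalized to ACTB, GAPDH and POLR2A, and fitted bidirectionally against DMSO.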

Read-out in experiment [3]: Cytochrome P450 3A7 (Homo sapiens) (UniProt P24462)
Put plainly: LTEA_HepaRG_CYP3A7: Life Technologies and Expression Analysis (LTEA) Assay for CYP3A7 using HepaRG (AID 2283492). The procedure, abridged:
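CYP3A7 transcript measured by qRT-PCR (ACTB, GAPDH, POLR2A normalization) after 48 h chemical exposure of HepaRG cells in duplicate. Eight half-log concentrations, maximum 100 uM, 0.5% DMSO vehicle; bidirectional curve fitting against DMSO baseline.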

Read-out in the next experiment: CYP3A5 (gene 1577)
Put plainly: LTEA_HepaRG_CYP3A5: Life Technologies and Expression Analysis (LTEA) Assay for CYP3A5 using HepaRG (AID 2283493). The procedure, abridged:
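HepaRG cells, plated 48 h then in serum-free induction medium, dosed in duplicate for 48 h with eight half-log concentrations up to 100 uM in 0.5% DMSO. Gene mRNA by Fluidigm TaqMan qRT-PCR, normalized to ACTB, GAPDH, POLR2A.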

Read-out in experiment [4]: Fatty Acid-Binding Protein 1 (FABP1), FABP1 (gene 2168)
Put plainly: LTEA_HepaRG_FABP1: Life Technologies and Expression Analysis (LTEA) Assay for Fatty Acid-Binding Protein 1 (FABP1) using HepaRG (AID 2283494). The method in brief: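 Differentiated human HepaRG cells exposed 48 h in serum-free induction medium to eight half-log concentrations up to 100 uM (0.5% DMSO), duplicate. FABP1 mRNA by qRT-PCR, normalised to ACTB, GAPDH, POLR2A; bidirectional fitting against DMSO.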

Read-out in experiment [5]: Cytochrome P450 4A22 (Homo sapiens) (UniProt Q5TCH4)
The experiment in a line: LTEA_HepaRG_CYP4A22: Life Technologies and Expression Analysis (LTEA) Assay for Cytochrome P450 4A22 (CYP4A22) using HepaRG (AID 2283495). The procedure, abridged: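 Gene expression measured by qRT-PCR against three housekeeping genes (ACTB, GAPDH, POLR2A), with gain or loss fitted relative to 0.5% DMSO vehicle. HepaRG cultures received 48 h chemical treatment, top concentration 100 uM, half-log steps, duplicate wells.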

Read-out in experiment [6]: Glutamate-cysteine ligase catalytic (GCLC), GCLC (gene 2729)
The experiment in a line: LTEA_HepaRG_GCLC: Life Technologies and Expression Analysis (LTEA) Assay for Glutamate-cysteine ligase catalytic (GCLC) using HepaRG (AID 2283498). The method in brief:
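Differentiated HepaRG cells exposed 48 h in serum-free induction medium, eight-point half-log series topping at 100 uM in 0.5% DMSO, duplicates. GCLC mRNA by qRT-PCR normalized to ACTB, GAPDH and POLR2A, fitted bidirectionally versus DMSO.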

Read-out in experiment [7]: growth arrest and DNA damage 45 (GADD45G), GADD45G (gene 10912)
The experiment in a line: LTEA_HepaRG_GADD45G: Life Technologies and Expression Analysis (LTEA) Assay for growth arrest and DNA damage 45 (GADD45G) using HepaRG (AID 2283499). The procedure, abridged: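 GADD45G transcript level by qRT-PCR (housekeeping-normalized: ACTB, GAPDH, POLR2A) after 48 h chemical treatment of a single HepaRG lot in serum-free induction medium; eight-point half-log series up to 100 uM in 0.5% DMSO, duplicates, up- or down-regulation scored.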

Read-out in experiment [8]: Glutamate-cysteine ligase regulatory (GCLM), GCLM (gene 2730)
Put plainly: LTEA_HepaRG_GCLM: Life Technologies and Expression Analysis (LTEA) Assay for Glutamate-cysteine ligase regulatory (GCLM) using HepaRG (AID 2283500). The procedure, abridged:
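Differentiated HepaRG cells exposed 48 h in serum-free induction medium to eight half-log concentrations up to 100 uM (0.5% DMSO). GCLM mRNA by TaqMan qRT-PCR, normalized to ACTB, GAPDH and POLR2A; bidirectional fit versus DMSO.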

Read-out in experiment [9]: Heat shock 70 kDa protein 1 (HSPA1A), gene 3303
The experiment in a line: LTEA_HepaRG_HSPA1A: Life Technologies and Expression Analysis (LTEA) Assay for Heat shock 70 kDa protein 1 (HSPA1A) using HepaRG (AID 2283502). The method in brief:
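Human HepaRG cells in serum-free induction medium were exposed in duplicate for 48 h to 8 half-log concentrations, highest 100 uM, in 0.5% DMSO. HSPA1A mRNA read by TaqMan qRT-PCR, normalized to ACTB, GAPDH, POLR2A, fitted bidirectionally against DMSO.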

Read-out in experiment [10]: Hypoxia-inducible factor 1-alpha (Homo sapiens) (UniProt Q16665)
Put plainly: LTEA_HepaRG_HIF1A: Life Technologies and Expression Analysis (LTEA) Assay for Hypoxia-inducible factor 1 (HIF1A) Trancription factor using HepaRG (AID 2283503). The procedure, abridged: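 Differentiated HepaRG cells in serum-free induction medium exposed 48 h, in duplicate, to 8-point half-log series from 100 uM in 0.5% DMSO. HIF1A mRNA measured by TaqMan qRT-PCR, normalized to ACTB/GAPDH/POLR2A, fitted bidirectionally versus DMSO.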

Read-out in experiment [11]: 3-Hydroxy-3-Methylglutaryl-CoA Synthase 2 (HMGCS2), HMGCS2 (gene 3158)
Put plainly: LTEA_HepaRG_HMGCS2: Life Technologies and Expression Analysis (LTEA) Assay for 3-Hydroxy-3-Methylglutaryl-CoA Synthase 2 (HMGCS2) using HepaRG (AID 2283504). The method in brief: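 Readout is HMGCS2 transcript by qRT-PCR, housekeeping-normalised (ACTB/GAPDH/POLR2A) and fitted bidirectionally against 0.5% DMSO. Differentiated HepaRG cells received chemicals 48 h, duplicate wells, eight half-log concentrations topping at 100 uM.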

Read-out in a further experiment: HGF (gene 3082)
Put plainly: LTEA_HepaRG_HGF: Life Technologies and Expression Analysis (LTEA) Assay for Hepatocyte Growth Facto (HGF) using HepaRG (AID 2283505). The procedure, abridged:
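HGF transcript was quantified by TaqMan qRT-PCR against three housekeeping genes after 48 h treatment of HepaRG cells. Exposure ran in duplicate over eight half-log steps topping at 100 uM in 0.5% DMSO vehicle.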

Read-out in experiment [12]: Insulin Like Growth Factor 1 (IGF1), IGF1 (gene 3479)
Put plainly: LTEA_HepaRG_IGF1: Life Technologies and Expression Analysis (LTEA) Assay for Insulin Like Growth Factor 1 (IGF1) using HepaRG (AID 2283506). The procedure, abridged: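 Differentiated HepaRG cells in serum-free induction medium, exposed 48 h in duplicate to 8 half-log concentrations up to 100 uM in 0.5% DMSO. IGF1 mRNA by Fluidigm qRT-PCR, normalised to ACTB, GAPDH and POLR2A.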

Read-out in experiment [13]: Intercellular Adhesion Molecule 1 (ICAM1), ICAM1 (gene 3383)
The experiment in a line: LTEA_HepaRG_ICAM1: Life Technologies and Expression Analysis (LTEA) Assay for Intercellular Adhesion Molecule 1 (ICAM1) using HepaRG (AID 2283507). The procedure, abridged: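 ICAM1 transcript levels measured by qRT-PCR, normalized to three housekeeping genes (ACTB, GAPDH, POLR2A), after 48 h chemical exposure of HepaRG cells. Duplicate eight-point half-log series from 100 uM in 0.5% DMSO; gain or loss fitted against vehicle.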

Read-out in experiment [14]: Insulin-like growth factor-binding protein 1 (IGFBP1), IGFBP1 (gene 3484)
Put plainly: LTEA_HepaRG_IGFBP1: Life Technologies and Expression Analysis (LTEA) Assay for Insulin-like growth factor-binding protein 1 (IGFBP1) using HepaRG (AID 2283508). The procedure, abridged:
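Read-out is qRT-PCR transcript level normalized to three housekeeping genes, fitted in both directions against 0.5% DMSO. Differentiated HepaRG cells received eight half-log concentrations (top 100 uM) in duplicate for 48 h in serum-free induction medium.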

Read-out in experiment [15]: Interleukin 6 (IL6), IL6 (gene 3569)
The experiment in a line: LTEA_HepaRG_IL6: Life Technologies and Expression Analysis (LTEA) Assay for Interleukin 6 (IL6) using HepaRG (AID 2283509). The procedure, abridged: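 HepaRG cells exposed in duplicate for 48 h to eight half-log concentrations, top 100 uM, in 0.5% DMSO serum-free induction medium. mRNA measured by qRT-PCR, normalized to ACTB, GAPDH and POLR2A. Bidirectional fit versus DMSO.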

Read-out in experiment [16]: Glutathione S-Transferase (GSTA2), GSTA2 (gene 2939)
Put plainly: LTEA_HepaRG_GSTA2: Life Technologies and Expression Analysis (LTEA) Assay for Glutathione S-Transferase (GSTA2) using HepaRG (AID 2283497). The method in brief: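 Differentiated human HepaRG cells were exposed in duplicate for 48 h in serum-free induction medium, 8 points from 100 uM top in half-log steps, 0.5% DMSO. GSTA2 mRNA was measured by TaqMan qRT-PCR, normalized to ACTB, GAPDH and POLR2A; bidirectional fit versus DMSO.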

Cytochrome P450 3A7 (Homo sapiens), sequence (P24462 whole entry, looked up): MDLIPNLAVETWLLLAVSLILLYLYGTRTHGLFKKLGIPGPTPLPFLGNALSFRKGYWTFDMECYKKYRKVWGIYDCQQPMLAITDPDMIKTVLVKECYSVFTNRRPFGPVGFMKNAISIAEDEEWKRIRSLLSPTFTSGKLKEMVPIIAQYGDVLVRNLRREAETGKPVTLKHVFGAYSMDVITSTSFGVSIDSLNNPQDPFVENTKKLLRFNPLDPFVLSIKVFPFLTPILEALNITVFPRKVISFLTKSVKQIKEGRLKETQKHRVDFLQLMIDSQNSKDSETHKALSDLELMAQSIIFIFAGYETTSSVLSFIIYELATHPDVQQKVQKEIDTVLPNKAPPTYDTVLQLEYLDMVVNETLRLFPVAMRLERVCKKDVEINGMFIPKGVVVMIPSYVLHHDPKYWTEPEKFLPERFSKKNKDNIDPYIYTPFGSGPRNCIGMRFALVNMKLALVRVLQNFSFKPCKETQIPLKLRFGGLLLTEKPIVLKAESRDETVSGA
Hypoxia-inducible factor 1-alpha (Homo sapiens), sequence (Q16665 whole entry, looked up): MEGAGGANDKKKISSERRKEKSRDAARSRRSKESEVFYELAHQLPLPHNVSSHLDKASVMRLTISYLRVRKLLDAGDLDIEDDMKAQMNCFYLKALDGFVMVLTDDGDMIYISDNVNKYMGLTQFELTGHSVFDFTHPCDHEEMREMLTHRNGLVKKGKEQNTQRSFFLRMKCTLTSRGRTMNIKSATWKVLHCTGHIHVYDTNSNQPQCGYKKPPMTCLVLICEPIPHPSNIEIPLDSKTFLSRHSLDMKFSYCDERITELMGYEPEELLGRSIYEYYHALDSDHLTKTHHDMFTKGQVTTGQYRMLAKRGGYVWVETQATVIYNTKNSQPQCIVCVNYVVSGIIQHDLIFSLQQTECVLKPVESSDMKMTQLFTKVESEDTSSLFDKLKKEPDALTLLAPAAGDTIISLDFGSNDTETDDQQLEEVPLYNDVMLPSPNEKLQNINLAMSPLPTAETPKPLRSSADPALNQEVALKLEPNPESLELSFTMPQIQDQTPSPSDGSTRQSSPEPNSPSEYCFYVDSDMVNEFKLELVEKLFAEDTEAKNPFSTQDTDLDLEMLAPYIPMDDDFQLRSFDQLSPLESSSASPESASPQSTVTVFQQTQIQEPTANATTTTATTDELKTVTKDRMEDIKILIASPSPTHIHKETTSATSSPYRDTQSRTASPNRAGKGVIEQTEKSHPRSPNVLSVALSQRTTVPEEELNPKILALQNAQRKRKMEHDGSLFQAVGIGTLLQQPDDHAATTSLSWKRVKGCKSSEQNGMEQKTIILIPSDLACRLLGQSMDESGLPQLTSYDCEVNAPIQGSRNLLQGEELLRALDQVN

For the molecule `Clc1cc(Cl)c2c(c1)N=C1CCCCCN1C2`, the molecule was classed as inactive (in [1]; in experiment [2]; with CYP3A5 (gene 1577); in experiment [4]; in experiment [5]; in [6]). Besides, the molecule was classed as inactive (in experiment [7]; in experiment [8]; in experiment [9]; in [10]; in [11]; with HGF (gene 3082)). Besides, the call in experiment [13] and in experiment [15] was inactive. The AC50 was 7.11 µM (active) in experiment [3], 5.03 µM (active) in experiment [12] and 15.5 µM (active) in experiment [14].

For `CCN(Cc1cccnc1)C(=O)c1cccc(Cl)c1[C@]1(C)C(=O)N(Cc2ccc(OC)cc2OC)c2ccc(Cl)cc21`, the result (in [1]; in experiment [2]; with CYP3A5 (gene 1577); in experiment [7]; in experiment [10]) was inactive. Further, the AC50 is 24.1 µM (active) in experiment [3]; 22.3 µM (active) in experiment [4]; 14.4 µM (active) in experiment [5]; 22.4 µM (active) in [6]; 20.1 µM (active) in experiment [8]; 6.92 µM (active) in [9]. Moreover, the AC50 in experiment [11] was 21.8 µM (active); with HGF (gene 3082), 21.9 µM (active); in experiment [12] it was 14.4 µM (active); in experiment [13] it was 21.2 µM (active); in experiment [14], 17.5 µM (active); in experiment [15], 24.9 µM (active).

As for `OCCO`, the molecule was called inactive (in experiment [1]; in experiment [2]; in experiment [3]; with CYP3A5 (gene 1577); in experiment [4]; in [16]). Also, the result in experiment [6], in [7], in experiment [8], in experiment [9], in experiment [10] and in [11] was inactive. Moreover, the result (with HGF (gene 3082); in experiment [12]; in [13]; in [14]; in [15]) was inactive.
